Among the data in PubChem BioAssay (NCI) are growth inhibition values, retold here.

The nature of the assay: NCI Yeast Anticancer Drug Screen. Data for the rad50EPP+ strain (AID 151).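 Note: 0% = growth of vehicle-treated control cultures.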 The following applies: S. cerevisiae rad50 mutant strain, active compounds read high. The method, then: Growth inhibition of yeast strains with defined genetic alterations is measured as a screen for potential anti-cancer activity. Selected strains with alterations in DNA damage repair or cell cycle control were exposed to compounds and growth inhibition was measured relative to vehicle treated controls. The strain used in this assay is rad50EPP+

The structures appear in SMILES notation. The panel holds about 79,000 compounds, 15% with a hit somewhere; the sample as a whole holds those more often. Calls of active or inactive are those of the source. Cut-off read from the data, not from the text of the source: active = growth inhibition above about 70%; inactive = the rest.

As for `O=C(c1ccccc1)C1C(c2ccccc2[N+](=O)[O-])N1C1CCCCC1` (stereo not given), the growth inhibition was 5% (inactive) (at 1.2 µM); 19% (inactive) (at 3.7 µM); 48% (inactive) (at 11.0 µM); 80% (active) (at 33.0 µM); 82% (active) (at 100.0 µM).

As to `c1ccc2cc3n[se]nc3cc2c1`, the growth inhibition reads like this: (at 1.2 µM) 2% (inactive); (at 3.7 µM) 13% (inactive); (at 11.0 µM) 33% (inactive); (at 33.0 µM) 64% (inactive); (at 100.0 µM) 86% (active).

On to `CCC(=O)OC1CCn2c1nc1c2C(=O)C(C)=C(N2CC2)C1=O` (stereo not given), for which the growth inhibition (at 1.2 µM) was 12% (inactive); the growth inhibition (at 3.7 µM) is 1% (inactive); the growth inhibition (at 11.0 µM) was -9% (inactive); the growth inhibition (at 33.0 µM) is 7% (inactive); the growth inhibition (at 100.0 µM) is 25% (inactive).

Consider `CC[C@@]1(O)C[C@H](OC2CC(N(C)C)C(O)C(C)O2)c2c(O)c3c(c(O)c2[C@H]1OC1CC(N(C)C)C(O)C(C)O1)C(=O)c1cccc(O)c1C3=O` (stereo not given in full), for which the growth inhibition reads like this: (at 1.2 µM) 20% (inactive); (at 3.7 µM) 26% (inactive); (at 11.0 µM) 25% (inactive); (at 33.0 µM) 21% (inactive); (at 100.0 µM) 34% (inactive).

With `COc1cc([C@@H]2c3cc4c(cc3C[C@@H]3COC(=O)C32)OCO4)cc(OC)c1O` (stereo not given in full), the growth inhibition (at 1.2 µM) was -5% (inactive); the growth inhibition (at 3.7 µM) was -6% (inactive); the growth inhibition (at 11.0 µM) is -4% (inactive); the growth inhibition (at 33.0 µM) is -4% (inactive); the growth inhibition (at 100.0 µM) is -6% (inactive).

On to `C/C(=N\NC(N)=O)C(CN1CCOCC1)C(c1ccccc1)c1c(O)c2ccccc2oc1=O` (stereo not given), for which the growth inhibition by setting is: (at 1.2 µM) -2% (inactive); (at 3.7 µM) 4% (inactive); (at 11.0 µM) 1% (inactive); (at 33.0 µM) -1% (inactive); (at 100.0 µM) -10% (inactive).

Consider `C[C@]12CCC(=O)C=C1CC[C@@H]1C2CC[C@@]2(C)C1CC[C@@H]2OC(=O)C12OC1CCC2=O` (stereo not given in full), for which the growth inhibition by setting is: (at 1.2 µM) 9% (inactive); (at 3.7 µM) 25% (inactive); (at 11.0 µM) 69% (inactive); (at 33.0 µM) 94% (active); (at 100.0 µM) 97% (active).

Turning to `O=C1OC2C(O1)C1(Cl)C(Cl)=C(Cl)C2(Cl)C1(Cl)Cl` (stereo not given), the growth inhibition is, setting by setting: (at 1.2 µM) -1% (inactive); (at 3.7 µM) 0% (inactive); (at 11.0 µM) 0% (inactive); (at 33.0 µM) -3% (inactive); (at 100.0 µM) -2% (inactive).
